Screening data deposited in PubChem by National Center for Advancing Translational Sciences (NCATS).
AMA1 RON2 block: inhibitors of Plasmodium falciparum AMA1-RON2 interaction. AlphaScreen AMA1-biotinylated RON2 peptide binding. Potency, µM (top dose mostly 58.2 µM), without a hit: at the highest dose activity change, negative = inhibition, usual class: inhibitors. 360,000 compounds, 0.2% hits;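 further: 0% = vehicle wells and -100% = peptide control; nearly all actives have a fitted effect of over 45% in size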
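AMA1 (3D7) with his tag at 25 nM final met compounds first, then biotinylated RON2 peptide at 25 nM; detection used donor plus acceptor beads, 10 µg/mL apiece, read by AlphaScreen after 30 min at room temperature.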
NS1 inh: influenza NS1 inhibition. Potency, µM (highest dose often 46.1 µM), inactives show at the highest dose activity, positive = more growth. 270,000 compounds, 0.4% hits; calls by dose curve; further: actives are rising curves; nearly all actives have a fitted effect of over 50% in size
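A cell-based growth assay was used: compounds that relieve NS1-induced slow growth of budding yeast raise OD600. Assay medium was yeast nitrogen base with ammonium sulphate and -URA supplement, pH 6.0, with 2% galactose.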
Pf growth 96h: P. falciparum growth inhibition at 96 hour, primary screen for plastid delayed-death inhibitors; 320,000 compounds, 6.9% hits; P. falciparum luciferase reporter growth, 96 h; Potency, µM (highest dose often 28.7 µM), for inactives: top-dose activity change, negative = inhibition, usual class: inhibitors; further: on the % scale 0 is the no-effect control and ±100 the full control effect
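Delayed-death screen, second-generation endpoint: infected erythrocytes, 2% hematocrit, 0.05% parasitemia final; 96 hours at 37 C, 5% CO2; luciferase detection reagent; luminescence decrease equals reduced growth.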
Sm TGR inh: S. mansoni TGR enzyme inhibition. 360,000 compounds, 3% hits. Potency, µM (doses to about 114 µM), without a hit: at the highest dose activity change, negative = inhibition, hits mostly inhibitors. purified TGR, DTNB reduction, TNB absorbance 405 nm; further: on the % scale 0 is the no-effect control and ±100 the full control effect; nearly all actives have a fitted effect of over 60% in size
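First, TGR (20 nM dispensed) and NADPH were mixed with compound. Second, a 15 min room-temperature incubation followed. Third, further NADPH and then DTNB were added to start the reaction. Finally, TNB absorbance was monitored kinetically.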
Pf growth 48h: inhibits P. falciparum growth in the first generation, 48 h | 310,000 compounds, 5.9% hits | Potency, µM (titrated, usually from 28.7 µM), inactives show at the highest dose activity change, negative = inhibition, actives largely listed as inhibitors | P. falciparum luciferase growth in erythrocytes, 48 h; further: on the % scale 0 is the no-effect control and ±100 the full control effect
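A one-generation exposure of luciferase-tagged malaria parasites in RPMI 1640/Albumax erythrocyte culture, 37 C and 5% CO2. Inhibition is inferred from decreased luminescence after adding detection reagent.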
Active calls of the source: *; u = inconclusive; x = not tested or not shown; [ ] = dose if it differs, or a comment. This is a sample that favours compounds with a hit; in the whole collection about 11% have one here. Unless noted, the call rests on the fitted dose curve; in most records, active means well fitted curve in the direction sought with a large enough effect; inconclusive means small, poorly fitted or top-dose-only effect, or another doubt; inactive means no such curve, though single readings can be large; an effect the other way counts as inactive or inconclusive. Potency means the concentration at half of the fitted maximal effect.

SMILES | AMA1 RON2 block | NS1 inh | Pf growth 96h | Sm TGR inh | Pf growth 48h
O=C(N/N=C\c1ccc(Cl)s1)C1COc2ccccc2O1 (centres undefined) | 3.8% | -7.9% | 4.5% | -8.0% | 2.2%
C=CCNC(=S)NC1CC(C)(C)NC(C)(C)C1 | -9.8% | 14.9% | 10.4µM* | 9.1% | 10.4%
O=C(Nc1cc(Cl)cc(Cl)c1)c1ccc(F)c(S(=O)(=O)N2CCc3ccccc32)c1 | x | x | x | 5.0% | x
Cc1ccc(C2N=C(N)Nc3nc(=O)c4ccccc4n32)cc1 (centres undefined) | 6.6% | u | 9.28µM* | 0.0% | u
CCCCc1cc(=O)oc2cc(C)cc(OCC(=O)NCc3ccccn3)c12 | 91.7% | -0.9% | 2.62µM* | -11.3% | 2.94µM*
COc1ccc(N2C(=O)CC(Sc3ncn[nH]3)C2=O)c(OC)c1 (centres undefined) | 19.0% | -160.4% | 3.0% | 0.282µM* | -14.2%
COc1cc2ccccc2cc1C(=O)Nc1sc2c(c1C(N)=O)CCN(C(C)C)C2 | x | -37.6% | 5.86µM* | -0.5% | 8.28µM*
C/[N+]([O-])=C\C1C(=O)CCCC1=O | -0.8% | -0.1% | 17.0% | -10.4% | -1.1%
COc1ccc(C)cc1N(C(=O)COc1ccccc1)c1nc2ccccc2s1 | -9.2% | -4.5% | u | 3.5% | 10.4µM*
CN(Cc1ccco1)C(=O)c1ccc(S(=O)(=O)N2CCCCCC2)cc1 | -4.6% | x | -29.9% | 0.6% | 6.3%
Cc1ccc(C(=O)Nc2nnc(-c3ccco3)o2)cc1 | 24.9% | -1.5% | u | -3.6% | 88.8%
C#CCNC(=O)C1=C[C@H](c2ccc3c(c2)OCO3)[C@@H](CCCO)[C@H](OCC)O1 | -3.0% | -0.3% | u | 44.7µM* | u
CCOC(=O)c1c(S(=O)(=O)Nc2ccccn2)c(C)n(C)c1C | -2.9% | 3.6% | u | -10.0% | 4.3%
COc1ccc(S(=O)(=O)NC(C)C(=O)NCCN2CCOCC2)cc1Cl (centres undefined) | -2.0% | 6.3% | 70.4% | 5.5% | 28.0%
CC(=O)NC(=S)Nc1ccc(NC(=S)NC(=O)/C=C/c2ccco2)cc1 | 7.0% | 16.0% | 7.4% | 17.8µM* | 2.3%
O=C(Cn1ccc(=O)[nH]c1=O)c1ccc([N+](=O)[O-])o1 | 3.2% | x | x | x | x
COc1ccc(NC(=O)c2ccco2)cc1NC(=O)c1ccc(OC(C)C)cc1 | x | x | x | -0.8% | x
CCCNC(=O)c1ccc2snnc2c1 | 0.5% | 1.8% | u | -2.5% | 37.9%
O=C(CSc1nc2ccccc2s1)N1N=C(c2cccs2)CC1c1ccc(F)cc1 (centres undefined) | 4.7% | 9.9% | u | 3.7% | -20.2%
O=S(=O)(c1ccc(OCc2ccc(Br)cc2)cc1)N1CCOCC1 | -9.8% | x | 6.57µM* | -3.1% | -25.9%
CCOc1ccc(OCC)c(NC(=O)CN2CCN(c3cccc(C)c3)CC2)c1 | -23.5% | -38.9% | -12.5% | 3.0% | 13.1µM*
COc1ccc(S(=O)(=O)n2nc(C)c(S(=O)(=O)N3CCOCC3)c2C)cc1OC | x | 0.8% | -3.8% | -4.4% | -0.9%
CC(C)(C)OC(=O)N1CCC(NC(=O)c2[nH]c(C(F)(F)F)nc2-c2ccccc2)CC1 | -27.8% | x | x | x | x
O=C(Nc1cnn(Cc2ccc(F)cc2)c1)c1cc2nc(-c3ccco3)cc(C(F)(F)F)n2n1 | -12.9% | -1.6% | 10.4µM* | -2.2% | 7.1%
Cc1ccc(NS(=O)(=O)c2ccc(OCC(=O)Nc3cccc([N+](=O)[O-])c3)c(C)c2)cc1 | -17.2% | 6.7% | 14.7µM* | 10.7% | u
SMILES | AMA1 RON2 block | NS1 inh | Pf growth 96h | Sm TGR inh | Pf growth 48h
COc1cc(C2C(C(=O)Nc3ccccc3C)=C(C)Nc3nc(SCc4cc(C)ccc4C)nn32)ccc1O (centres undefined) | x | x | x | -15.4% | x
Cc1occc1C(=O)N1CCN(c2ccc([N+](=O)[O-])cc2)CC1 | -17.1% | 2.6% | u | -7.6% | 0.4%
CN(C)/C=N/c1nc(Sc2ccc(C(F)(F)F)cc2[N+](=O)[O-])n[nH]1 | -13.3% | -1.4% | 79.0% | 17.4% | 6.8%
CC1(C)N=C(N)N=C(N)N1c1cc(Cl)ccc1Cl | 21.2% | x | x | x | x
COc1ccccc1CNC(=O)C1CC2Cn3c(nc4cc(C)c(C)cc43)C2N1C (centres undefined) | 68.3% | x | u | -16.4% | u
COCCn1c(SCC(=O)NCc2ccco2)nnc1C(C)C | 8.8% | 3.1% | -3.5% | 44.7µM* | -2.8%
Cc1cc2c(c(=O)o1)C(c1ccc([N+](=O)[O-])o1)C(C#N)=C(N)O2 (centres undefined) | u | 9.2% | 9.2% | 14.1µM* | 1.8%
Cc1cc(N2CCN(c3ccc(F)cc3)CC2)nc2cc(O)ccc12 | u | -11.9% | 7.38µM* | 7.5% | x
COc1ccccc1-c1sc2cc3c(cc2c1C#CCO)OCO3 | -0.5% | x | u | -34.0% | u
CCC(=O)Nc1cccc(NC(=S)NC(=O)c2ccccc2)c1 | -0.9% | -0.6% | 341.8% | 44.7µM* | 151.4%
COc1ccc(C2=NN(C(=O)CSC3=NN4CCCC(=O)N=C4S3)C(c3cccc(OC)c3OC)C2)cc1 (centres undefined) | -9.1% | x | u | -5.3% | u
O=C(Nc1ccc([N+](=O)[O-])cn1)c1ccc2c(c1)OCO2 | 18.1% | x | 2.5% | 1.2% | 206.3%
COC(c1ccccc1)(c1ccccc1)C(Oc1nccc(C)n1)C(=O)O (centres undefined) | 8.2% | 27.6% | -7.1% | -10.8% | 4.9%
CC(=O)c1cccc(NC(=O)CSc2nc(=O)n(Cc3ccco3)c3c2CCC3)c1 | x | x | x | -26.6% | x
C=CC(COCc1ccccc1)N(C(=O)OC(C)(C)C)S(=O)(=O)c1ccccc1Br (centres undefined) | 0.0% | 1.3% | u | -6.1% | u
CSc1scc2c1-c1nc(SCC(=O)C(C)(C)C)ncc1CC2 | 16.8% | 6.0% | 9.28µM* | -8.5% | 9.28µM*
CCCC(=O)Nc1ccc(-c2nc3ncccc3o2)cc1 | 13.8% | -20.5% | u | -17.7% | -53.3%
O=C(CN1CCN(c2ccccn2)CC1)Nc1ccccc1Br | -0.4% | -5.1% | u | 2.3% | 5.22µM*
COc1cccc(-c2cccc(NC(=O)C3CCN(Cc4cnn(C)c4)CC3)c2)c1 | -4.0% | 26.6% | u | -2.5% | u
CC(C)(C)c1ccc(C(=O)OCC(=O)NC2CC2)cc1 | 0.6% | x | u | -1.2% | 9.28µM*
CCCCCCSc1cccc(-c2nc3ccc(C)cn3c2NCc2ccccc2)c1 | 7.9% | x | 11.7µM* | -2.3% | u
N=C1/C(=C/c2ccco2)C(=O)N=C2SC(CC(=O)N3CCCC3)=NN12 | -15.9% | 7.1% | 8.4% | 0.0% | 27.4%
Cc1ccc(OC(=O)C2c3ccccc3Oc3ccccc32)cc1C | 23.8% | -27.7% | 5.22µM* | 2.5% | -11.8%
O=C(CN1C(=O)NC2(CCOc3ccccc32)C1=O)c1ccc(F)cc1 (centres undefined) | 13.5% | x | u | -21.1% | -14.9%
